# Calls of active or inactive are those of the source. No rule for the calls is given here.
# Experiment: liver-stage malaria parasite load reduction – cell-based, known kinase inhibitor set, luminescence, hepatoma host viability (AID 624392);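 also: infected cells incubated roughly two days before readout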
# Conditions: Plasmodium liver stage in hepatoma cells, luciferase luminescence, concentration not given here; liver cell % of control: measured here: host liver cell viability; parasite % of control: stronger effect = lower value
Compound,parasite % of control,liver cell % of control [%]
O=C(Nc1ccc(-c2csc(Nc3cccc(C(F)(F)F)c3)n2)cc1)c1cccc(C(F)(F)F)c1,45.1% (inactive),101
CC(C)n1cnc2c(Nc3cccc(Cl)c3)nc(NCCCO)nc21,206% (inactive),90.1
Cc1ccc(C(=O)Nc2cccc(C(F)(F)F)c2)cc1Nc1cnccn1,23.7% (inactive),98.3
O=C(Nc1ccc(-c2csc(Nc3ccc(Cl)cc3)n2)cc1)c1cc([N+](=O)[O-])cc(C(F)(F)F)c1,97.2% (inactive),106
C=CC(=O)N1CCN(Cc2ccc(C(=O)Nc3ncc(Sc4cc(C(=O)N5CCN(C(C)=O)CC5)c(OC)cc4C)s3)cc2)CC1,597% (inactive),92.4
COc1cc(NC(=O)N2CCNC2=O)cc(C(=O)Nc2cccc(C(F)(F)F)c2)c1,223% (inactive),104
C=CC(=O)Nc1ccc(Oc2nc(Nc3ccc(N4CCN(C)CC4)cc3OC)ncc2Cl)cc1,126% (inactive),97.7
COc1cc(Nc2ccccn2)cc(C(=O)Nc2cccc(C(F)(F)F)c2)c1,74.9% (inactive),92.4
NS(=O)(=O)c1ccc(-c2cccc(C=C3SC(=O)NC3=O)c2)cc1,17% (inactive),87.7
Cc1ccc(C(=O)Nc2cccc(C(F)(F)F)c2)cc1NC(=O)c1csc(-c2ccncc2)n1,76.3% (inactive),91.8
CC(C)Oc1cc(C(=O)N2CCC(N3CCCCC3)CC2)ccc1Nc1nnc(Cl)c(Nc2ccccc2S(C)(=O)=O)n1,81.6% (inactive),98.2
OCCCNc1nccc(-c2cc(Nc3cccc(Cl)c3)ncn2)n1,176% (inactive),81.8
COc1ccc(-c2cc(C(=O)Nc3cc(OC)cc(C(=O)Nc4cccc(C(F)(F)F)c4)c3)[nH]n2)cc1,36.9% (inactive),93.9
CC(C)n1cnc2c(Nc3cccc(F)c3)nc(NCCO)nc21,135% (inactive),95.1
CCC(CO)Nc1nc(Nc2cccc(Cl)c2)c2ncn(C(C)C)c2n1 (configuration not stated),477% (inactive),90.3
CCN1CCN(Cc2ccc(NC(=O)c3cc(NC(=O)C(=O)c4c[nH]c5ccccc45)cc(OC)c3)cc2C(F)(F)F)CC1,85.7% (inactive),92.9

Compound,parasite % of control,liver cell % of control [%]
CS(=O)(=O)Nc1ccc(-c2ccc(C=C3SC(N)=NC3=O)o2)cc1,130% (inactive),105
CCN1CCN(Cc2ccc(NC(=O)c3cc(NC(=O)c4cnn(-c5ccccc5)c4N)cc(OC)c3)cc2C(F)(F)F)CC1,130% (inactive),109
COc1cc(C(=O)N2CCC(N3CCCCC3)CC2)ccc1Nc1nnc(Cl)c(Nc2ccccc2S(C)(=O)=O)n1,118% (inactive),97.3
NS(=O)(=O)c1ccc(-c2ccc(C=C3NC(=S)NC3=O)o2)cc1,100% (inactive),98.7
CCN1CCN(Cc2ccc(NC(=O)c3ccc(C)c(NC(=O)c4cccc(-c5cn[nH]c(=O)c5)c4)c3)cc2C(F)(F)F)CC1,55.8% (inactive),103
CCN1CCN(Cc2ccc(NC(=O)c3ccc(C)c(NC(=O)c4ccc5n[nH]nc5c4)c3)cc2C(F)(F)F)CC1,112% (inactive),104
COc1cc(NC(=O)c2cnc(N)o2)cc(C(=O)Nc2cccc(C(F)(F)F)c2)c1,106% (inactive),87.7
Cc1nc(Nc2cnc(C=Cc3cc(C(=O)Nc4cccc(C(F)(F)F)c4)ccc3C)cn2)cc(N2CCNCC2)n1,144% (inactive),92.4
CCN1CCN(Cc2ccc(NC(=O)c3ccc(C)c(NC(=O)c4nccnc4N)c3)cc2C(F)(F)F)CC1,155% (inactive),93.8
NC1=NC(=O)C(=Cc2ccc(-c3ccc(Cl)cc3)o2)S1,73.1% (inactive),97.6
CCN1CCN(Cc2ccc(NC(=O)c3ccc(C)c(NC(=O)CC4NC(=O)C(Cc5ccccc5)NC4=O)c3)cc2C(F)(F)F)CC1 (configuration not stated),114% (inactive),105
CCN1CCN(Cc2ccc(NC(=O)c3ccc(C)c(NC(=O)c4nccn4C)c3)cc2C(F)(F)F)CC1,90.4% (inactive),101
Nc1ccc(-c2cnc(N)c(C(=O)c3cccnc3)n2)cn1,132% (inactive),97.9
COc1cc(NC(=O)c2ccnc(N)c2)cc(C(=O)Nc2cccc(C(F)(F)F)c2)c1,89.2% (inactive),96.6
Cc1cn(-c2cc(C(=O)Nc3ccc(C)c(NC(=O)C(=O)c4c[nH]c5ccccc45)c3)cc(C(F)(F)F)c2)cn1,102% (inactive),95.9

# From PubChem BioAssay
